According to the supplement of paper PMC7366291:
Structures can show the parent of a compound that is named as a salt. ± gives the standard deviation or the standard deviation of the averaged measurements.

What was measured:
Conditions in all cases: 25 µM; exposure: 24-48 hpf
[1] = tested on: Danio rerio Tg(wt1b:EGFP) embryo, pronephros; test: glomerular separation, fold change vs DMSO control; higher = glomeruli further apart (abnormal)
Outline: (§1)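 Dechorionated Tg(wt1b:EGFP) zebrafish embryos were kept from 24 to 48 hpf at 28.5°C in HEPES-buffered E3 containing 0.003% PTU, 0.5% DMSO and 25 μM compound. The pronephroi were then imaged from the dorsal side in agarose-filled 96-well plates at 470 nm with 10 z-slices, and 16 reference points were placed by hand on maximum projections in Fiji so that a macro could calculate distances and angles. Values lying more than 2 SD from the mean of a feature were discarded. Every feature is given as a fold change against the mean of DMSO-treated embryos from the same day.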

[2] = tested on: Danio rerio Tg(wt1b:EGFP) embryo, pronephros; test: glomerular width (mean of left and right), fold change vs DMSO control; higher = wider glomerulus
Outline: as §1

[3] = tested on: Danio rerio Tg(wt1b:EGFP) embryo, pronephros; test: fraction of imaged embryos annotated as normal kidney; higher = less nephrotoxic; extreme values may be limits of the assay
Outline: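 The read-out is the proportion of embryos in each treatment manually annotated as normal-kidney. Exposure ran from 24 to 48 hpf at 28.5°C in 12-well plates, using dechorionated Tg(wt1b:EGFP) zebrafish embryos in 5 mM HEPES-buffered E3 with 0.003% PTU, 0.5% DMSO and 25 μM compound. For imaging, larvae were anaesthetised with tricaine, positioned dorsally in agarose-filled 96-well plates and captured by widefield fluorescence (470 nm, 10 z-slices), with scoring done on maximum projections.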

[4] = tested on: Danio rerio Tg(wt1b:EGFP) embryo, pronephros; test: pronephric angle neck segment to proximal convoluted tubule (mean of left and right), fold change vs DMSO control; higher = larger pronephric angle
Outline: as §1

Row | Compound | glomerular separation [1] | glomerular width [2] | fraction of imaged embryos annotated as normal kidney [3] | pronephric angle neck segment [4]
1 | CS(=O)(=O)c1ccc(C2=C(c3ccccc3)C(=O)OC2)cc1 [Rofecoxib] | 0.981 ± 0.22 | 0.974 ± 0.11 | 1 | 0.969 ± 0.024
2 | CC(=O)N(O)CCCCCNC(=O)CCC(=O)N(O)CCCCCNC(=O)CCC(=O)N(O)CCCCCN [Deferoxamine mesylate] | 0.888 ± 0.3 | 1.02 ± 0.042 | 0.917 | 1.01 ± 0.018
3 | NC[C@H]1CC[C@H](C(=O)O)CC1 [Tranexamic acid] | 0.901 ± 0.18 | 0.9771 ± 0.0082 | 1 | 1.05 ± 0.022
4 | Nc1ccc(/N=N/c2ccccc2)c(N)n1 [Phenazopyridine hydrochloride] | 1.27 ± 0.52 | 0.979 ± 0.025 | 0.583 | 1.101 ± 0.01
5 | CC1CCc2cc(F)cc3c(=O)c(C(=O)O)cn1c23 (centres undefined) [Flumequine] | 2.57 ± 1.2 | 1.05 ± 0.023 | 0.583 | 1.15 ± 0.046
6 | CN(C)[C@@H]1C(O)=C(C(=O)NCNCCCC[C@H](N)C(=O)O)C(=O)[C@@]2(O)C(O)=C3C(=O)c4c(O)cccc4[C@@](C)(O)[C@H]3C[C@@H]12 [Lymecycline] | 1.2 ± 0.48 | 0.916 ± 0.014 | 1 | 0.97 ± 0.023
7 | NC(=O)NC1NC(=O)NC1=O (centres undefined) [Allantoin] | 0.881 ± 0.25 | 0.9104 ± 0.001 | 0.917 | 0.981 ± 0.024
8 | O=C1CC[C@@H](C(=O)N2CSC[C@H]2C(=O)O)N1 [Pidotimod] | 1.03 ± 0.42 | 1.05 ± 0.025 | 0.917 | 1.003 ± 0.0016
9 | Cc1ccc(/C(=C\CN2CCCC2)c2ccccn2)cc1 [Triprolidine hydrochloride] | 0.823 ± 0.16 | 1.035 ± 0.0046 | 0.917 | 1.04 ± 0.045
10 | NS(=O)(=O)c1cc2c(cc1C(F)(F)F)NC(Cc1ccccc1)NS2(=O)=O (centres undefined) [Bendroflumethiazide] | 1.15 ± 0.68 | 0.896 ± 0.043 | 0.875 | 1.09 ± 0.083
11 | CN(C(=O)CN(CCO)CC(=O)N(C)C(C)(C)Cc1ccccc1)C(C)(C)Cc1ccccc1 [Oxethazaine] | 0.855 ± 0.18 | 1.1 ± 0.017 | 0.727 | 0.94 ± 0.059
12 | CC(C)NCC(O)COc1cccc2[nH]ccc12 (centres undefined) [Pindolol] | 0.674 ± 0.2 | 0.901 ± 0.021 | 0.909 | 0.984 ± 0.025
13 | COc1ccc(CN(CCN(C)C)c2ccccn2)cc1 [Pyrilamine maleate] | 1.29 ± 0.44 | 1.03 ± 0.018 | 0.667 | 1.03 ± 0.033
14 | Cn1ccnc1S [Methimazole] | 1.23 ± 0.58 | 0.876 ± 0.045 | 0.818 | 1.11 ± 0.064
15 | O=C(O)CCCC[C@@H]1SC[C@@H]2NC(=O)N[C@@H]21 [Biotin] | 0.993 ± 0.31 | 0.993 ± 0.043 | 0.917 | 1.02 ± 0.066
16 | CN1CC2c3ccccc3Oc3ccc(Cl)cc3C2C1 (centres undefined) [Asenapine maleate] | 0.806 ± 0.35 | 0.991 ± 0.088 | 0.583 | 0.7772 ± 0.0031

Row | Compound | glomerular separation [1] | glomerular width [2] | fraction of imaged embryos annotated as normal kidney [3] | pronephric angle neck segment [4]
17 | CN1CCCN=C1/C=C/c1cccs1 [Pyrantel tartrate] | 0.9 ± 0.18 | 0.937 ± 0.024 | 0.917 | 1.074 ± 0.0072
18 | O=C(O[C@@H]1C[C@@H]2C[C@H]3C[C@H](C1)N2CC3=O)c1c[nH]c2ccccc12 [Dolasetron mesilate] | 0.787 ± 0.28 | 1.01 ± 0.018 | 0.75 | 0.946 ± 0.035
19 | Cc1c(Cl)cccc1Nc1ncccc1C(=O)O [Clonixin Lysinate] | 4.04 ± 1.5 | 0.545 ± 0.048 | 0 | 1.81 ± 0.068
20 | Cc1scc2c1N(C(=O)CN1CCN(C)CC1)c1ccccc1NC2=O [Telenzepine dihydrochloride] | 0.967 ± 0.17 | 0.937 ± 0.032 | 1 | 0.963 ± 0.01
21 | CC1CS(=O)(=O)CCN1/N=C/c1ccc([N+](=O)[O-])o1 (centres undefined) [Nifurtimox] | 0.837 ± 0.36 | 0.986 ± 0.038 | 0.917 | 0.938 ± 0.045
22 | Oc1ncnc2[nH]ncc12 [Allopurinol] | 0.837 ± 0.22 | 0.984 ± 0.018 | 0.75 | 0.9723 ± 0.0072
23 | COc1cc(C(=O)OCCCN2CCCN(CCCOC(=O)c3cc(OC)c(OC)c(OC)c3)CC2)cc(OC)c1OC [Dilazep dihydrochloride] | 1 ± 0.36 | 0.986 ± 0.055 | 0.75 | 1.08 ± 0.089
24 | CCOC(=O)[C@@](C)(N)Cc1ccc(O)c(O)c1 [Methyldopate hydrochloride] | 1.28 ± 0.62 | 0.9116 ± 0.0027 | 0.667 | 1.014 ± 0.0011
25 | CCN(CCCCOC(=O)c1ccc(OC)c(OC)c1)C(C)Cc1ccc(OC)cc1 (centres undefined) [Mebeverine hydrochloride] | 0.925 ± 0.3 | 0.986 ± 0.044 | 0.833 | 0.965 ± 0.017
26 | CC(=O)CC(c1ccc([N+](=O)[O-])cc1)c1c(O)c2ccccc2oc1=O (centres undefined) [Acenocoumarol] | 0.834 ± 0.45 | 0.94618 ± 0.00069 | 0.8 | 1.07 ± 0.076
27 | CCC[C@H](N[C@@H](C)C(=O)N1[C@H](C(=O)O)C[C@@H]2CCCC[C@@H]21)C(=O)OCC [Perindopril] | 0.827 ± 0.34 | 1.09 ± 0.028 | 0.917 | 0.98 ± 0.026
28 | Cc1cc(C(C)(C)C)c(O)c(C)c1CC1=NCCN1 [Oxymetazoline hydrochloride] | 1.08 ± 0.39 | 1.03 ± 0.078 | 0.833 | 0.976 ± 0.042
29 | COc1cc(C(=O)NCc2ccc(OCCN(C)C)cc2)cc(OC)c1OC [Trimethobenzamide hydrochloride] | 1.09 ± 0.18 | 1.05 ± 0.012 | 0.833 | 0.9712 ± 0.0027
30 | N[C@@H]1CONC1=O [D-cycloserine] | 0.796 ± 0.24 | 0.976 ± 0.075 | 0.75 | 0.9921 ± 0.0046
31 | CN[C@@H]1[C@@H](O)[C@@H](O[C@@H]2[C@@H](O)[C@H](O[C@H]3OC(CN)=CC[C@H]3N)[C@@H](N)C[C@H]2N)OC[C@]1(C)O [Sisomicin sulfate] | 1.23 ± 0.84 | 1.02 ± 0.043 | 0.833 | 1.11 ± 0.029
